Measured values from PubChem BioAssay (Tox21).
Inconclusive results are not listed. Unmarked numbers belong to inactive results. The source made the active and inactive calls. The call rests on the fitted dose curve; in most records, active means well fitted inhibition curve with a large enough effect in the repeat runs; inconclusive means weak or mixed curves; inactive means no such curve, though single readings can be large or run the other way.

Molecular target: Cytochrome P450 2C9 (Homo sapiens) (UniProt P11712)
Sequence (P11712 whole entry, looked up): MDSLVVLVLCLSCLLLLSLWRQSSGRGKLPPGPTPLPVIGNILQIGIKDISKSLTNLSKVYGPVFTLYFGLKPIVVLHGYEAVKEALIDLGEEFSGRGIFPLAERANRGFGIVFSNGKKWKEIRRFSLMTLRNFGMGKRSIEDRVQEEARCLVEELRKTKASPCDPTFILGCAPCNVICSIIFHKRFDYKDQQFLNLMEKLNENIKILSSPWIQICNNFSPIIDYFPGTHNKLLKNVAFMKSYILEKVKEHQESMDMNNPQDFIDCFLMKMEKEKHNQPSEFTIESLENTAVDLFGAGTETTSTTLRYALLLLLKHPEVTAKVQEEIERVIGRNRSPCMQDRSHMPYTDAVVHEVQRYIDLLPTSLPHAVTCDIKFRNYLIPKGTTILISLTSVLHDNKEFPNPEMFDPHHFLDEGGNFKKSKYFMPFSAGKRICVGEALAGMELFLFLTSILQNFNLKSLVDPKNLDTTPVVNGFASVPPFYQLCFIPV
Assay: Cytochrome P450 Family 2 Subfamily C Member 9 (CYP2C9) small molecule antagonists: luciferase reporter qHTS assay (AID 1671198); further: nearly all actives have a fitted effect of over 50% in size
Settings: P450-Glo CYP2C9 enzyme assay, luciferin luminescence; series mostly up to 53 µM; activity change, negative = inhibition: at the top concentration
Description: U.S. Tox21 Program National Center for Advancing Translational Sciences [NCATS] U.S. Environmental Protection Agency [EPA] National Institutes of Environmental Health Sciences [NIEHS] National Toxicology Program [NTP] U.S. Food and Drug Administration [FDA] Tox21 Assay Overview: Cytochrome P450 (CYP) enzymes are membrane-bound hemeproteins that play a key role in metabolism of drugs and xenobiotics. Evaluation of the effect of chemicals on CYP isozymes is useful to minimize the adverse drug reactions and toxicities in drug development process. Tox21 chemicals were tested for their effect on CYP enzyme activities by using P450-Glo (TM) screening systems (Promega Corporation, Madison, WI). These systems provide a luminescent method containing proluciferin substrates and are converted to luciferin products by CYP isozymes. The luciferin products formed are detected with a luciferin detection reagent, and the amount of light produced is proportional to CYP activity. P450-Glo (TM) CYP2C9 screening system (Catalog. No. V9790) was used to detect the compounds that interfere in CYP2C9 activity.
Tox21 Assay Protocol Summary: Two ul of enzyme-substrate mix was dispensed into medium binding white/solid 1536-well plates (Greiner Bio-One North America Inc., Monroe, NC) using a BioRaptr Flying Reagent Dispenser (FRD, Beckman Coulter, Brea, CA). […] The assay plates were incubated at room temperature for 10 min. Then 2 ul of NADPH regeneration solution was added to each well of the assay plates using an FRD and incubated at 37C for 1 h. The reaction was stopped by adding 4 ul of detection reagent using an FRD and after 20 min incubation at room temperature the luminescence signal was measured using a ViewLux plate reader (Perkin Elmer, Shelton, CT). Data were expressed as relative luminescence units.
On the % scale 0 is the no-effect control and ±100 the full control effect; potency means the concentration at half of the fitted maximal effect.

Row | Structure (SMILES) | activity change, negative = inhibition | Potency
1 | Cc1ncc(CO)c(CN)c1O | -0.595% | –
2 | CC1=NN(c2cc(Cl)c(S(=O)(=O)O)cc2Cl)C(=O)C1N=Nc1ccc(S(=O)(=O)O)cc1 (stereo not given) | -10.8% [at 115 µM] | –
3 | O=c1[nH]c(=O)n([C@H]2C[C@H](O)[C@@H](CO)O2)cc1C(F)(F)F | -3.15% | –
4 | CC(C)OC(C)C | -0.21% [at 115 µM] | –
5 | Cc1ccc([N+](=O)[O-])cc1Cl | 15% [at 115 µM] | –
6 | O=C(O)c1ccccc1Nc1cc(Cl)ccc1C(=O)O | 10.1% [at 23.6 µM] | –
7 | CCOC(=O)NCCC[Si](OCC)(OCC)OCC | -6.16% [at 115 µM] | –
8 | CCCCCCCCCCCCOCCOS(=O)(=O)O | – | 71 µM (active)
9 | CCCCCOc1ccc(C2SC(=O)NC2=O)cc1OCC (stereo not given) | – | 9.77 µM (active)
10 | CCOC(=O)C(Br)c1ccccc1 (stereo not given) | – | 79.6 µM (active)
11 | CCNCCO | -18% [at 115 µM] | –
12 | CCC/C=C/CO | -0.0744% [at 115 µM] | –
13 | CCOc1ccc(NC(N)=O)cc1 | -15% [at 115 µM] | –
14 | Cc1cc2c(s1)Nc1ccccc1N=C2N1CCN(C)CC1 | 4.37% | –
15 | CCCCCCC | -12.2% [at 115 µM] | –
16 | O=[N+]([O-])c1nccn1CO[C@@H](CO)[C@H](O)CO | 0.219% | –
17 | CC1CN(c2ccccc2)NC1=O (stereo not given) | – | 20 µM (active)
18 | Cn1cnc2c(F)c(Nc3ccc(Br)cc3Cl)c(C(=O)NOCCO)cc21 | – | 13.8 µM (active)
19 | CCCCC1CCC(=O)O1 (stereo not given) | -13.2% [at 115 µM] | –
20 | COc1ccccc1N1CCN(CCCNc2cc(=O)n(C)c(=O)n2C)CC1 | 5.12% | –

Row | Structure (SMILES) | activity change, negative = inhibition | Potency
21 | COC(=O)c1ccc(OC)cc1 | -16.6% [at 115 µM] | –
22 | CC(C)C(=O)OCC(C)(C)C(O)C(C)C (stereo not given) | -9.12% [at 115 µM] | –
23 | CC(=O)OC1C2(C)CCC(C2)C1(C)C (stereo not given) | -9.91% [at 115 µM] | –
24 | OCc1ccccc1O | -22.7% | –
25 | CCN(O)CC | 3.31% [at 115 µM] | –
26 | Cc1ccc(C(C)C)cc1O | – | 15.9 µM (active)
27 | CCOc1ccccc1N | – | 31.5 µM (active)
28 | CC(C)O | -0.923% [at 115 µM] | –
29 | O=C(O)c1cccc(Cl)c1Cl | -9.17% [at 115 µM] | –
30 | CN1CCN(N)CC1 | -0.564% | –
31 | CN1CCC[C@@H]1Cc1c[nH]c2ccc(CCS(=O)(=O)c3ccccc3)cc12 | – | 17.4 µM (active)
32 | Cc1cn([C@@H]2O[C@H](CO)[C@@H](O)[C@@H]2F)c(=O)[nH]c1=O | 5.72% | –
33 | CN(C)Cc1ccccc1 | -13.4% [at 115 µM] | –
34 | Nc1ccc(Oc2ccc(N)c(N)c2)cc1 | – | 6.33 µM (active)
35 | Clc1cccc(-c2cc(Cl)cc(Cl)c2)c1 | – | 38.5 µM (active)
36 | CC(C)C1=CC2=CC[C@@H]3[C@](C)(CCC[C@@]3(C)C(=O)O)[C@H]2CC1 | – | 28.3 µM (active)
37 | Cc1nc(N)nc(N)c1-c1ccc(Cl)c(Cl)c1 | -16.9% | –
38 | O=c1[nH]cnc2c1ncn2[C@@H]1O[C@H](CO)[C@@H](O)[C@H]1O | 3.09% | –
39 | C[C@@H](N)C(=O)O | 0.493% | –
40 | CC(=O)N(CC(O)CN(C(C)=O)c1c(I)c(C(=O)NCC(O)CO)c(I)c(C(=O)NCC(O)CO)c1I)c1c(I)c(C(=O)NCC(O)CO)c(I)c(C(=O)NCC(O)CO)c1I (stereo not given) | 7.77% | –
